ERa SRC1 pot = ER-alpha (human) coactivator binding potentiation; 1.3% of 86,000 active; TR-FRET ERalpha-LBD/SRC-Cy5 coactivator binding, 2 h; 100 = basal binding, no effect; coactivator binding (% of control), % at 25.6 µM; P03372; in the data active = activity above about 200%;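 note: binding measured in presence of low estradiol as agonist stimulus; 0% = peptide alone without receptor and 100% = receptor with peptide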
EphB4 antag = antagonists of human EphB4-ephrin-B2 interaction | 0.15% of 97,000 active | inhibition, % at 7 µM | AID 720 | P54760 | EphB4 LBD / TNYL-RAW-Alexa532 peptide, fluorescence polarization;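 active = inhibition above the screen-wide mean inhibition plus 3 SD, cut at about 15% in these data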;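 note: 0% = DMSO wells and 100% = excess unlabeled TNYL-RAW peptide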
Target sequence (P54760 whole entry, looked up, the tested form may be a part): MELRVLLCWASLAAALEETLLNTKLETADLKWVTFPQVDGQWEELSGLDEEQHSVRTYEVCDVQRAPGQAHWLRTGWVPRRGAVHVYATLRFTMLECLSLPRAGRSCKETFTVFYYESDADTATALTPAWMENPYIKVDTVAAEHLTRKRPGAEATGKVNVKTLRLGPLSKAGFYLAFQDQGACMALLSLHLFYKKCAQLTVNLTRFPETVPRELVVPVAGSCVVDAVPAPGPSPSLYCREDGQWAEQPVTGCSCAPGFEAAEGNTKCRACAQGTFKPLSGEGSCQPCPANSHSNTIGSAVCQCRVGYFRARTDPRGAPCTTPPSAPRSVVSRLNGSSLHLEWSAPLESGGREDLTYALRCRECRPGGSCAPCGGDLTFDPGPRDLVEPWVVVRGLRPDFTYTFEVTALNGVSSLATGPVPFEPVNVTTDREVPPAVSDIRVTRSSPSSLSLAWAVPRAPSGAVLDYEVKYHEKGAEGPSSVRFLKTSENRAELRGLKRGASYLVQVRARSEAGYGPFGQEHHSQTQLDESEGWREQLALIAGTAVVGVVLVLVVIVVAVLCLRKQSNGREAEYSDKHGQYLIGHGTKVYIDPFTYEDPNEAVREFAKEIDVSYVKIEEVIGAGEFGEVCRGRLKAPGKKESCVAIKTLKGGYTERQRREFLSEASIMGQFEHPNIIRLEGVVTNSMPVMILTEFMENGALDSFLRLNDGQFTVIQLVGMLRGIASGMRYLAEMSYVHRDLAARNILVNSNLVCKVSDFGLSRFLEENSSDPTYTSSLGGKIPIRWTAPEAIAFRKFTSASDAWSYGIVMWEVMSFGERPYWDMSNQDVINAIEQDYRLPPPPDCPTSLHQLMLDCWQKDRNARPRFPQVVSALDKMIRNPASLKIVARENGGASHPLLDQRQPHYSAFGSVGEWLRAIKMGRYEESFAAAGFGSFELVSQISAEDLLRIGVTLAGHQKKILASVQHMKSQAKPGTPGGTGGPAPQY
ERa SRC1 inh = blocks coactivator binding to human estrogen receptor alpha. TR-FRET ER-alpha LBD / SRC-1 peptide, estradiol-bound. inhibition, % at 25.6 µM. 1.7% of 86,000 active; in the data active = inhibition above about 50%;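 note: 0% = receptor plus peptide control and 100% = peptide only without receptor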
ERb coact inh = ER-beta (human) coactivator binding inhibition; AID 633; TR-FRET ER-beta LBD / SRC1-Cy5 peptide binding; receptor agonist-loaded with 1 µM estradiol; 1.3% of 86,000 active; Q92731; inhibition, % at 25.6 µM;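 active = compounds whose percent inhibition of the receptor-coactivator binding signal exceeds about 50% in the single-dose screen, limit read from the data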;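 note: 0% = receptor plus peptide wells without compound and 100% = peptide-only wells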
The depositor's hits bear a star; . = no result shown; [ ] = dose if it differs, or a comment. Sampled rows, rich in hits. Any-hit rate of the full collection: about 2.8%.

SMILES	ERa SRC1 pot	EphB4 antag	ERa SRC1 inh	ERb coact inh
CCOc1cc(C(=S)N2CCCCC2)ccc1OCC(=O)NCc1ccccc1	104	2	-10	-14
O=C(COC(=O)c1ccccc1NC(=O)c1ccco1)NCCC1=CCCCC1	112	.	-5	98*[fluorescence artefact?]
COc1ccccc1N1CCN(CC(=O)NCC2CCCO2)CC1 (stereo not given)	120	-9	-10	-3
Cc1oc2cc(O)cc(C)c2c(=O)c1-c1cnn(-c2ccccc2)c1	236*[fluorescence artefact?]	7	14	-10
Cc1nn(Cc2ccc(C(=O)Nc3ccc(Br)c4cccnc34)o2)c(C)c1Br	180	1	7	14
O=C1c2ccccc2C(Nc2ccc3c(c2)OCCO3)N1Cc1ccc2c(c1)OCO2 (stereo not given)	99	-5	0	-8
COc1ccc(C(=O)OCc2cc3cccc(C)c3[nH]c2=O)cc1	217*[fluorescence artefact?]	0	21	32
O=C(Cc1cccc2ccccc12)N/N=C/c1ccc(OC(=O)/C=C/c2ccco2)cc1	88	-6	65*[fluorescence artefact?]	48
COc1ccc(Cl)cc1S(=O)(=O)Oc1ccc(NC(C)=O)cc1	102	3	-7	-9
N#Cc1c(N)c(C(=O)c2ccccc2)n2c1CCCC2	102	-3	-5	-3
CC(=O)NC1=NN(C(C)=O)C(C)(CS(=O)(=O)c2ccc3ccccc3c2)S1 (stereo not given)	84	4	-2	-5
COc1cccc2cc(-c3cn4cccc(C)c4n3)c(=O)oc12	.	2	.	.
O=C(CCCNS(=O)(=O)c1ccc(Br)cc1)N1CC[C@@]2(O)CCCC[C@H]2C1	102	-12	0	10
CCOc1ccc(C2=C(C=Nc3c(C)n(C)n(-c4ccccc4)c3=O)C(c3ccc(F)cc3)c3ccccc3O2)cc1 (stereo not given)	.	2	.	.
Cc1ccc(-c2nn3c(C)nnc3s2)cc1NC(=O)c1ccc(-c2cccc(Cl)c2)o1	155	3	66*	37
COc1cc(OC)cc(-c2nnc(SCC(=O)Nc3cc(C)on3)o2)c1	393*[fluorescence artefact?]	-2	-19	-11
CCCn1c(C)cc(=O)c2cc(NC(=O)c3cnccn3)ccc21	226*[fluorescence artefact?]	4	40	27
CC(=O)N(C(C)=O)c1c(C#N)c(C)n(-c2ccccc2)c1C(=O)c1ccccc1	94	2	68*	-5
O=c1ccc(Cl)cn1Cc1ccccc1F	105	-6	-5	-1
O=C(CN1CCN(S(=O)(=O)c2ccc(Cl)cc2)CC1)Nc1ccc2c(c1)OCCO2	120	-2	-3	-8
CCC(C)(C)n1nnnc1C(c1cccnc1)N1CCN(c2cccc(C(F)(F)F)c2)CC1 (stereo not given)	98	1	-2	-7
Cc1cc(NC(=O)CN2CCN(c3ccccc3F)CC2)nc2c1c(=O)oc1ccccc12	96	.	43	32
CCCCCCc1cc2cc(-c3nnc(-c4cc(OC)c(OC)c(OC)c4)o3)c(=O)oc2cc1O	224*[fluorescence artefact?]	-2	18	0
CCNC(=S)N1CCC(c2nc3ccccc3s2)CC1	.	-3	.	.
CN1CCCc2cc(C=O)ccc21	99	-9	-2	-2
SMILES	ERa SRC1 pot	EphB4 antag	ERa SRC1 inh	ERb coact inh
N#CCCCSc1nnnn1-c1cccc(Cl)c1	107	2	-4	-2
CN(C)c1ccc(-c2nn3c(-c4ccc(Cl)cc4Cl)nnc3s2)cc1	51	.	85*[fluorescence artefact?]	64*[fluorescence artefact?]
Fc1ccc(CSc2ncnc3c2oc2ccccc23)cc1	192	.	44	56*[fluorescence artefact?]
c1ccc(-c2nc(NCc3cccnc3)c3oc4ccccc4c3n2)cc1	88	-2	-40	-16
COc1ccc2c(c1)c(=O)oc1cc(OCC(=O)N3CCc4ccccc4C3)ccc12	237*[fluorescence artefact?]	4	71*[fluorescence artefact?]	62*
CCC(=O)c1cc(F)c(N2CCN(S(=O)(=O)c3ccc(C)cc3)CC2)cc1C	121	-5	5	5
Cc1cc2cc(CNC(=O)c3ccc(Br)o3)ccc2n1C	62	.	74*[fluorescence artefact?]	43
Cc1ccc(NCc2ccccc2O)cc1	100	-3	3	-5
Cc1c(Cl)cccc1NC(=O)CC1SCCNC1=O (stereo not given)	126	.	-7	54*
O/N=C/c1cc(Cl)ccc1OCc1cccc2ccccc12	.	-1	.	.
NC(=O)c1sc2nc(-c3ccco3)ccc2c1N	.	3	.	.
Cc1cc(C)c(S(=O)(=O)N(C)CC(=O)NC2CCCC2)c(C)c1	112	-3	-12	-8
Cc1cc2nc(C)n(CCCNC(=O)Nc3ccc(F)cc3)c2cc1C	101	-3	-5	-9
COC(=O)c1cc2sccc2n1CC(=O)Nc1cc(OC)cc(OC)c1	.	-3	.	.
O=C(CCCn1c(=S)[nH]c2cc3c(cc2c1=O)OCO3)N1CCN(c2ccc(Cl)cc2)CC1	73	4	66*	27
Cc1ccc(CNC(=O)c2ccccc2NC(=O)CSc2nnnn2C)cc1	.	2	.	.
CCC1=NNc2cccc3c(OC)ccc1c23	-2	14	99*[fluorescence artefact?]	100*[fluorescence artefact?]
CCN(CCO)c1nc(SC)nc2c1sc1nc(-c3ccco3)c3c(c12)CCC3	.	-6	.	.
N#CC(C(=O)NCCc1ccccc1)c1nc2ccccc2nc1N1CCOCC1 (stereo not given)	168	-5	75*[fluorescence artefact?]	31
Cc1cccc(N(CC(=O)N/N=C/c2cc([N+](=O)[O-])ccc2Cl)S(C)(=O)=O)c1C	.	6	.	.
COc1nc2ccccc2cc1-c1noc(-c2cccnc2)n1	215*[fluorescence artefact?]	.	17	16
O=C(CCCn1c(=S)[nH]c2cc3c(cc2c1=O)OCO3)N1CCN(c2ccccc2)CC1	96	-5	16	14
O=C1c2ccccc2C(=O)N1CCCc1nc2ccccc2c(=O)n1CCCn1ccnc1	516*	-1	-7	0
O=S(=O)(O)c1nc2ccccc2n1Cc1ccccc1	100	-4	0	63*
Cc1ccc(NS(=O)(=O)c2cc(C(=O)NCc3ccccn3)ccc2Cl)cc1C	.	3	.	.
SMILES	ERa SRC1 pot	EphB4 antag	ERa SRC1 inh	ERb coact inh
CCOc1ccc(CC2S/C(=N/c3ccccn3)NC2=O)cc1 (stereo not given)	331*	0	-57	-25
Clc1cccc(/C=N/Nc2ncnc3ccccc23)c1	.	85*[fluorescence artefact?]	.	.
COC(=O)c1cccc(Nc2nc3ccccc3nc2C)c1	107	1	-5	-4
COCCNC(C)C(=O)Nc1ccc(Br)cc1 (stereo not given)	97	.	-7	-6
O=C(Nc1ccc2oc(-c3ccccc3Cl)nc2c1)c1ncn[nH]1	224*[fluorescence artefact?]	-5	67*[fluorescence artefact?]	50*[fluorescence artefact?]
COc1ccc(C/C(=N\O)c2ccc(OC)cc2)cc1	92	-6	-4	-4
COc1cccc(-n2nnc3c(=O)n(Cc4cccc(F)c4)cnc32)c1	269*	-2	19	17
